SMILES strings stand for the structures. Records with an inconclusive call do not appear. Entries that show only a call come without a potency. A structure can be active in one record and inactive in another. The source made the active and inactive calls. Unless noted, calls come from the whole dose curve.

This is an account of results in PubChem BioAssay (Tox21).

Sequence of Estrogen receptor (Homo sapiens) (P03372 whole entry, looked up): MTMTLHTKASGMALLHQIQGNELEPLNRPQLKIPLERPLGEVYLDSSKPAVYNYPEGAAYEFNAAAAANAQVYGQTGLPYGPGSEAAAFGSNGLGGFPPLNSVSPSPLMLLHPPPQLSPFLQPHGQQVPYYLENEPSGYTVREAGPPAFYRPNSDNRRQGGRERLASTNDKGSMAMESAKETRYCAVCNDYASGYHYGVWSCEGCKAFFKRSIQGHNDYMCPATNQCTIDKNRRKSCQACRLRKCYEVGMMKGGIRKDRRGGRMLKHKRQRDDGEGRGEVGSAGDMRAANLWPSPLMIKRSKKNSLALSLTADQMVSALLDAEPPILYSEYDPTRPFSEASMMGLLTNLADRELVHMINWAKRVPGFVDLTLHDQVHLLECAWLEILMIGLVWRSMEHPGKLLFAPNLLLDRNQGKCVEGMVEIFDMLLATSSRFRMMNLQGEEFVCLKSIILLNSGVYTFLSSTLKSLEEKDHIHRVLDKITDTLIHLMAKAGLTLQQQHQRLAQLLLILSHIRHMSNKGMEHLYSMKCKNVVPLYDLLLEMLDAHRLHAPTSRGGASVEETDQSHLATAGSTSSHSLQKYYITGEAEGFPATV

Tested on in the first assay: not listed separately
As to the kind of experiment: qHTS assay to identify small molecule antagonists of the estrogen receptor beta (ER-beta) signaling pathway - cell viability counter screen (AID 1259382; active = well fitted cell-killing curve with a large enough effect in the repeat runs;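 note: HEK293T cells carrying ER-beta-UAS-bla reporter stimulated with estradiol; nearly all actives have a fitted effect of over 55% in size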). The settings on record: ER-beta-UAS-bla HEK293T viability, CellTiter-Glo luminescence, 16 h; series mostly up to 92.4 µM. Summed up:
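Viability is scored by CellTiter-Glo luminescence (30 min, room temperature) in ER-beta-UAS-bla HEK293T wells already read for reporter fluorescence. Compound exposure lasts 16 hr at 37C alongside 1nM 17-beta-estradiol in charcoal-stripped serum medium.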
On the technique in general: Quantitative high-throughput screening tests each substance at several concentrations.
Consider `CO[C@H]1O[C@H](CO)[C@@H](O)[C@H](O)[C@H]1O`, for which the Potency entry was “inactive”.
As to `CCOC(=O)C(C)Oc1ccc(Oc2nc3ccc(Cl)cc3o2)cc1` (centres undefined), the Potency entry was “inactive”.
Still for that read-out and setting: then `Cc1oncc1C(=O)Nc1ccc(C(F)(F)F)cc1`, with “inactive”.
As for `CC1CN(c2cc3c(cc2F)c(=O)c(C(=O)O)cn3-c2ccc(F)cc2F)CCN1` (centres undefined), the activity change, negative = cytotoxicity was 1.64% [at 8.39 µM] (inactive).
On to `COC(OC)(C(=O)c1ccccc1)c1ccccc1`, for which the Potency result was “inactive”.
The same measure, in the same setting: with `O=c1[nH]c2ccc(S(=O)CCN3CCC(Cc4ccc(F)cc4)CC3)cc2o1` (centres undefined) the entry was “inactive”.
For the compound `Cc1nc2ccccc2s1`, the Potency entry was “inactive”.
The same measure, in the same setting: then `CCOCCn1c(C2CCN(CCc3ccc(C(C)(C)C(=O)O)cc3)CC2)nc2ccccc21`, with “inactive”; and `CC(=O)Nc1ccc(N)cc1`, with “inactive”.
In the case of `CCC(=O)OC/C=C/c1ccccc1`, the Potency entry was “inactive”.
Take `CN1CCN(c2c(F)cc3c(=O)c(C(=O)O)cn4c3c2OCN4C)CC1`: the activity change, negative = cytotoxicity is -1.98% [at 19 µM] (inactive).
As to `CCC(C)=O`, the Potency result is “inactive”.
On the same count and under the same terms, then `O=S(=O)(c1ccccc1)c1ccc(Cl)cc1`, with “inactive”; and `O=C(CCC1CCN(Cc2ccccc2)CC1)c1ccc2c(c1)NCCCC2`, with “inactive”.
Regarding `CCn1nc(C)c2c1C(=O)NCC(c1ccc(O)cc1)=N2`, the Potency entry was “inactive”.
With `CC(C)(C)C(=O)C(Oc1ccc(Cl)cc1)n1ccnc1` (centres undefined), the Potency entry is “inactive”.
Still for that read-out and setting: then `CN(C)C(=O)Nc1ccc(Oc2ccc(Cl)cc2)cc1`, with “inactive”.
For `Nc1nc(Cl)nc2c1ncn2[C@@H]1O[C@H](CO)[C@@H](O)[C@@H]1F`, the Potency entry was “inactive”.
`CCOc1cc(N)c(Cl)cc1C(=O)NCC1CN(Cc2ccc(F)cc2)CCO1` (centres undefined): the Potency result was “inactive”.
On to `CC(=O)OCC(=O)[C@H]1CC[C@H]2[C@@H]3CCC4=CC(=O)CC[C@]4(C)[C@H]3CC[C@]12C`, for which the Potency entry was “inactive”.
`Cc1cc(OI)c(C(C)C)cc1-c1cc(C(C)C)c(OI)cc1C`: the Potency entry was “inactive”.

The next assay has as its target Estrogen receptor (Homo sapiens) (UniProt P03372). Description: qHTS assay to identify small molecule agonists of the estrogen receptor alpha (ER-alpha) signaling pathway in the presence of an antagonist (AID 1259383). For activation: top concentration of the series differs between compounds. Note: nearly all actives have a fitted effect of over 15% in size. Note: potency is the fitted concentration of half-maximal effect. As to conditions: VM7Luc4E2 cells, ERE-luciferase, +ICI-182,780, 22 h; series mostly up to 92.4 µM. Summed up:
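Readout was ERE-driven luciferase luminescence in VM7Luc4E2 cells, which express full-length ER-alpha endogenously. Compounds were tested at 15 concentrations for 22hr alongside 10.0nM ICI-182,780 (final concentration).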
Take `CC(CCc1ccc2c(c1)OCO2)NN` (centres undefined): the Potency entry was “inactive”.
For `CC(C)c1nnc2ccc(-c3ocnc3-c3cc(F)ccc3F)cn12`, the Potency entry was “inactive”.
`OC/C(Br)=C(\Br)CO`: the Potency entry was “inactive”.
Regarding `CN1CCCN=C1/C=C/c1cccs1`, the Potency entry is “inactive”.
For the compound `CCC(C(=O)OCCOCCN(CC)CC)c1ccccc1` (centres undefined), the Potency entry is “inactive”.
With `O=C(O)c1cccc(O)c1`, the Potency entry is “inactive”.
The same measure, in the same setting: then `NC(=O)Nc1ccc(Cl)cc1`, with “inactive”.
Turning to `CCCCCCCCCCCC[N+](C)(C)CCCS(=O)(=O)[O-]`, the Potency result was “inactive”.
As to `CCCOCCOCCO`, the Potency result is “inactive”.
Regarding `Cn1c(=O)c2c(ncn2CC(=O)O)n(C)c1=O`, the Potency result was “inactive”.
For `CC#N`, the Potency result is “inactive”.
On to `Cc1oncc1C(=O)Nc1ccc(C(F)(F)F)cc1`, for which the Potency is 3.06 µM (active) and inactive.
Turning to `CC1CN(c2cc3c(cc2F)c(=O)c(C(=O)O)cn3-c2ccc(F)cc2F)CCN1` (centres undefined), the activation is 0.293% [at 8.39 µM] (inactive).
Turning to `O=c1[nH]c2ccc(S(=O)CCN3CCC(Cc4ccc(F)cc4)CC3)cc2o1` (centres undefined), the Potency entry is “inactive”.
As to `Cc1nc2ccccc2s1`, the Potency entry was “inactive”.
As to `CCOCCn1c(C2CCN(CCc3ccc(C(C)(C)C(=O)O)cc3)CC2)nc2ccccc21`, the Potency result is “inactive”.
The same measure, in the same setting: then `CC(=O)Nc1ccc(N)cc1`, with “inactive”; and `CCC(=O)OC/C=C/c1ccccc1`, with “inactive”.
On to `CN1CCN(c2c(F)cc3c(=O)c(C(=O)O)cn4c3c2OCN4C)CC1`, for which the activation is -0.999% [at 19 µM] (inactive).
With `O=S(=O)(c1ccccc1)c1ccc(Cl)cc1`, the Potency entry was “inactive”.
Regarding `O=C(CCC1CCN(Cc2ccccc2)CC1)c1ccc2c(c1)NCCCC2`, the Potency entry was “inactive”.
As to `CCc1nn(CCCN2CCN(c3cccc(Cl)c3)CC2)c(=O)n1CCOc1ccccc1`, the Potency entry was “inactive”.
As to `C[Si](NC1CCCCC1)(NC1CCCCC1)NC1CCCCC1`, the Potency entry was “inactive”.
Regarding `CC(C)(C)C(=O)C(Oc1ccc(Cl)cc1)n1ccnc1` (centres undefined), the Potency entry was “inactive”.
As to `Cc1cc2nc3ccc(=[N+](C)C)cc-3sc2cc1N`, the Potency result is “inactive”.
With `Nc1nc(Cl)nc2c1ncn2[C@@H]1O[C@H](CO)[C@@H](O)[C@@H]1F`, the Potency result was “inactive”.
In the case of `CCOc1cc(N)c(Cl)cc1C(=O)NCC1CN(Cc2ccc(F)cc2)CCO1` (centres undefined), the Potency entry is “inactive”.
On the same count and under the same terms, with `CC(=O)OCC(=O)[C@H]1CC[C@H]2[C@@H]3CCC4=CC(=O)CC[C@]4(C)[C@H]3CC[C@]12C` the entry was “inactive”.

Tested on in a further assay: not listed separately
Description: qHTS assay to identify small molecule agonists or antagonists of the thyroid stimulating hormone receptor (TSHR) signaling pathway - wild type cell line counter screen (AID 1259384). The settings on record: HEK293 wild type, cAMP HTRF counter-screen, stronger effect = higher value; series mostly up to 92.4 µM. In short, it runs like this:
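Wild-type HEK293 cells were plated 18 h at 37 C/5% CO2, pin-dosed with compound plus Ro20-1724 medium, held 30 min at room temperature, then given cAMP-d2 and anti-cAMP-cryptate; fluorescence was read after 1 h. Fifteen concentrations, triplicate.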
As to `CC(CCc1ccc2c(c1)OCO2)NN` (centres undefined), the result was inactive.
In the case of `CC(C)c1nnc2ccc(-c3ocnc3-c3cc(F)ccc3F)cn12`, the call was inactive.
`Cc1cc(S(=O)(=O)O)ccc1N=Nc1c(O)ccc2ccccc12`: the result was inactive.
Take `OC/C(Br)=C(\Br)CO`: the compound was classed as inactive.
Consider `CN1CCCN=C1/C=C/c1cccs1`, for which the call was inactive.
Turning to `CC1(C)C(=O)N(Br)C(=O)N1Cl`, the result was inactive.
Regarding `O=C(O)c1cccc(O)c1`, the call was inactive.
Still for that read-out and setting: with `NC(=O)Nc1ccc(Cl)cc1` the entry was “inactive”.
Take `O=C(O)c1ccc(CO)o1`: the outcome was inactive.
In the case of `CCCCCCOC(=O)C(C)C`, the compound was called inactive.
Consider `CCCCCCCCCCCC[N+](C)(C)CCCS(=O)(=O)[O-]`, for which the outcome was inactive.
Same read-out and setting: with `CCCOCCOCCO` the entry was “inactive”.
For the compound `Cc1cc(O)c2c(O)c3c(O)cccc3cc2c1`, the compound was classed as inactive.
Regarding `Cn1c(=O)c2c(ncn2CC(=O)O)n(C)c1=O`, the result was inactive.
With `CC#N`, the call was inactive.
As for `CO[C@H]1O[C@H](CO)[C@@H](O)[C@H](O)[C@H]1O`, the compound was called inactive.
Regarding `Cc1oncc1C(=O)Nc1ccc(C(F)(F)F)cc1`, the result was inactive.
On to `CC1CN(c2cc3c(cc2F)c(=O)c(C(=O)O)cn3-c2ccc(F)cc2F)CCN1` (centres undefined), for which the cAMP activity change is -5.92% [at 8.39 µM] (inactive).
With `COC(OC)(C(=O)c1ccccc1)c1ccccc1`, the compound was called inactive.
As to `O=c1[nH]c2ccc(S(=O)CCN3CCC(Cc4ccc(F)cc4)CC3)cc2o1` (centres undefined), the result was inactive.
`Cc1nc2ccccc2s1`: the compound was classed as inactive.
For `CCOCCn1c(C2CCN(CCc3ccc(C(C)(C)C(=O)O)cc3)CC2)nc2ccccc21`, the result was inactive.
For `CC(=O)Nc1ccc(N)cc1`, the outcome was inactive.
With `CN1CCN(c2c(F)cc3c(=O)c(C(=O)O)cn4c3c2OCN4C)CC1`, the cAMP activity change is 0.366% [at 18.9 µM] (inactive).
As for `O=S(=O)(c1ccccc1)c1ccc(Cl)cc1`, the compound was called inactive.
Take `O=C(CCC1CCN(Cc2ccccc2)CC1)c1ccc2c(c1)NCCCC2`: the compound was called inactive.
On the same count and under the same terms, then `CCn1nc(C)c2c1C(=O)NCC(c1ccc(O)cc1)=N2`, with “inactive”; and `CCc1nn(CCCN2CCN(c3cccc(Cl)c3)CC2)c(=O)n1CCOc1ccccc1`, with “inactive”.
On the same count and under the same terms, then `C[Si](NC1CCCCC1)(NC1CCCCC1)NC1CCCCC1`, with “inactive”; and `CC(C)(C)C(=O)C(Oc1ccc(Cl)cc1)n1ccnc1` (centres undefined), with “inactive”; and `CN(C)C(=O)Nc1ccc(Oc2ccc(Cl)cc2)cc1`, with “inactive”.
For `Nc1nc(Cl)nc2c1ncn2[C@@H]1O[C@H](CO)[C@@H](O)[C@@H]1F`, the call was inactive.
On the same count and under the same terms, then `CCOc1cc(N)c(Cl)cc1C(=O)NCC1CN(Cc2ccc(F)cc2)CCO1` (centres undefined), with “inactive”.
Regarding `CC(=O)OCC(=O)[C@H]1CC[C@H]2[C@@H]3CCC4=CC(=O)CC[C@]4(C)[C@H]3CC[C@]12C`, the compound was called inactive.
Turning to `Cc1cc(OI)c(C(C)C)cc1-c1cc(C(C)C)c(OI)cc1C`, the result was inactive.
